Experimental data taken from PMC8384837, “Expanding the binding specificity for RNA recognition by a PUF domain”.
Residue numbers refer to the chain shown, from its start.

What was measured:
Experiment in all cases: yeast three-hybrid, YBZ-1, SC-Leu-His + 0.5 mM 3-AT, 4 days
Conditions in all cases: tags: N-Gal4 AD-HA kept; label: inside an RPR1-promoter hybrid RNA with tandem MS2 sites; ssRNA
PUM1 PUF domain R6-IFM = molecular target: T1, PUM1 PUF domain R6-IFM (Homo sapiens, UniProt Q14671 828-1176, N1043I;Y1044F;Q1047M)
T1 sequence: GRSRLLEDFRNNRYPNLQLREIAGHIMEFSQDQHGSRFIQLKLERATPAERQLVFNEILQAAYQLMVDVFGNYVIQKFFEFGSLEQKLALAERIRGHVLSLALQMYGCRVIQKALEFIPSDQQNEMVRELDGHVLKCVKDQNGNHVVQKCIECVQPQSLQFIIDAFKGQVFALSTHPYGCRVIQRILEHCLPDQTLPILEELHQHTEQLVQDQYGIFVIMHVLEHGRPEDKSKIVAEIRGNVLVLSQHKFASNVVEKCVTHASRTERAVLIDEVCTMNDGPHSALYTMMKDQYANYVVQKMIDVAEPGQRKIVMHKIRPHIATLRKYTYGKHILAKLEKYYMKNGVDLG
Method in brief: (§1)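 The interaction score is the logarithmic change in variant frequency from input to selection. It uses log2, with a pseudocount of 1 for absent variants, and frequencies came from PCR-amplified, Illumina-sequenced repeat regions. The libraries were Pumilio-1 PUF domains randomized at the three base-contacting residues per repeat, co-expressed with matching RNA elements in strain YBZ-1 (LexA–MS2 coat fusion, HIS3 reporter). Plating lasted four days on SC-Leu (input) or SC-Leu-His + 0.5 mM 3-AT (selection).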

PUM1 PUF domain R6-MWS = molecular target: T2, PUM1 PUF domain R6-MWS (Homo sapiens, UniProt Q14671 828-1176, N1043M;Y1044W;Q1047S)
T2 sequence: T1 sequence with I216M, F217W, M220S
Method in brief: as §1

PUM1 PUF domain R6-CFI = molecular target: T3, PUM1 PUF domain R6-CFI (Homo sapiens, UniProt Q14671 828-1176, N1043C;Y1044F;Q1047I)
T3 sequence: T1 sequence with I216C, M220I
Method in brief: as §1

PUM1 PUF domain R1-HWR = PUM1 PUF domain R1-HWR (Homo sapiens, UniProt Q14671 828-1176, S863H;R864W;Q867R)
Method in brief: as §1

PUM1 PUF domain R1-YTR = PUM1 PUF domain R1-YTR (Homo sapiens, UniProt Q14671 828-1176, S863Y;R864T;Q867R)
Method in brief: as §1

PUM1 PUF domain R1-TGE = PUM1 PUF domain R1-TGE (Homo sapiens, UniProt Q14671 828-1176, S863T;R864G;Q867E)
Method in brief: as §1

PUM1 PUF domain R8-QWC = PUM1 PUF domain R8-QWC (Homo sapiens, UniProt Q14671 828-1176, N1122Q;Y1123W;Q1126C)
Method in brief: as §1

PUM1 PUF domain R8-MFR = PUM1 PUF domain R8-MFR (Homo sapiens, UniProt Q14671 828-1176, N1122M;Y1123F;Q1126R)
Method in brief: as §1

PUM1 PUF domain R8-RYS = PUM1 PUF domain R8-RYS (Homo sapiens, UniProt Q14671 828-1176, N1122R;Q1126S)
Method in brief: as §1

PUM1 PUF domain R5-KGE = PUM1 PUF domain R5-KGE (Homo sapiens, UniProt Q14671 828-1176, C1007K;R1008G;Q1011E)
Method in brief: as §1

PUM1 PUF domain R4-THL = PUM1 PUF domain R4-THL (Homo sapiens, UniProt Q14671 828-1176, N971T;Q975L)
Method in brief: as §1

PUM1 PUF domain R3-PWN = PUM1 PUF domain R3-PWN (Homo sapiens, UniProt Q14671 828-1176, C935P;R936W;Q939N)
Method in brief: as §1

PUM1 PUF domain R4-RWP = PUM1 PUF domain R4-RWP (Homo sapiens, UniProt Q14671 828-1176, N971R;H972W;Q975P)
Method in brief: as §1

PUM1 PUF domain R6-QRR = molecular target: T4, PUM1 PUF domain R6-QRR (Homo sapiens, UniProt Q14671 828-1176, N1043Q;Y1044R;Q1047R)
T4 sequence: T1 sequence with I216Q, F217R, M220R
Method in brief: as §1

PUM1 PUF domain R4-SRI = PUM1 PUF domain R4-SRI (Homo sapiens, UniProt Q14671 828-1176, N971S;H972R;Q975I)
Method in brief: as §1

PUM1 PUF domain R3-RAF = PUM1 PUF domain R3-RAF (Homo sapiens, UniProt Q14671 828-1176, C935R;R936A;Q939F)
Method in brief: as §1

PUM1 PUF domain R3-RSP = PUM1 PUF domain R3-RSP (Homo sapiens, UniProt Q14671 828-1176, C935R;R936S;Q939P)
Method in brief: as §1

**Q.** “GGCUAGAACUAGUGGAUCCCCCGGCGCCCGGCGGCUCGAGCCCGGGUAAGUGAAAAUAGUCUGCAUGCCGCCGGGCGCCAUGCCUGCAGGUCGACUCUAGAAAACAUG” was tested. Which binding signal (PUM1 PUF domain R6-IFM) did it give?
**A.** Its binding signal is 6.96 log2 enrichment (interaction score).

**Q.** What about the binding signal (PUM1 PUF domain R6-MWS) of the same sequence?
**A.** The binding signal was 2.78 log2 enrichment (interaction score).

**Q.** What about the binding signal (PUM1 PUF domain R6-CFI) of the same sequence?
**A.** The binding signal was 5.68 log2 enrichment (interaction score).

**Q.** What does the source list for “GGCUAGAACUAGUGGAUCCCCCGGCGCCCGGCGGCUCGAGCCCGGGUAAGUGUAAAUCGUCUGCAUGCCGCCGGGCGCCAUGCCUGCAGGUCGACUCUAGAAAACAUG”?
**A.** binding signal (PUM1 PUF domain R1-HWR): 5.91 log2 enrichment (interaction score); binding signal (PUM1 PUF domain R1-YTR): 6.08 log2 enrichment (interaction score)

**Q.** Which binding signal (PUM1 PUF domain R1-HWR) does the source give for “GGCUAGAACUAGUGGAUCCCCCGGCGCCCGGCGGCUCGAGCCCGGGUAAGUGUAAAUUGUCUGCAUGCCGCCGGGCGCCAUGCCUGCAGGUCGACUCUAGAAAACAUG” here?
**A.** The binding signal was 3.32 log2 enrichment (interaction score).

**Q.** What about the binding signal (PUM1 PUF domain R1-TGE) of the same sequence?
**A.** Its binding signal is 3.46 log2 enrichment (interaction score).

**Q.** And the binding signal (PUM1 PUF domain R1-YTR)?
**A.** Its binding signal is 6.22 log2 enrichment (interaction score).

**Q.** Which binding signal (PUM1 PUF domain R8-QWC) does the source give for “GGCUAGAACUAGUGGAUCCCCCGGCGCCCGGCGGCUCGAGCCCGGGUAAGCGUAAAUAGUCUGCAUGCCGCCGGGCGCCAUGCCUGCAGGUCGACUCUAGAAAACAUG” here?
**A.** Its binding signal is 2.08 log2 enrichment (interaction score).

**Q.** What about the binding signal (PUM1 PUF domain R8-MFR) of the same sequence?
**A.** The binding signal was 5.35 log2 enrichment (interaction score).

**Q.** And the binding signal (PUM1 PUF domain R8-RYS)?
**A.** Its binding signal is 6.43 log2 enrichment (interaction score).

**Q.** What does the source list for “GGCUAGAACUAGUGGAUCCCCCGGCGCCCGGCGGCUCGAGCCCGGGUAAGUGUAAAUAGUCUGCAUGCCGCCGGGCGCCAUGCCUGCAGGUCGACUCUAGAAAACAUG”?
**A.** binding signal (PUM1 PUF domain R8-QWC): 3 log2 enrichment (interaction score); binding signal (PUM1 PUF domain R8-MFR): 3.78 log2 enrichment (interaction score); binding signal (PUM1 PUF domain R5-KGE): 2.24 log2 enrichment (interaction score); binding signal (PUM1 PUF domain R4-THL): 4.66 log2 enrichment (interaction score); binding signal (PUM1 PUF domain R3-PWN): 2.55 log2 enrichment (interaction score); binding signal (PUM1 PUF domain R4-RWP): 5.93 log2 enrichment (interaction score); binding signal (PUM1 PUF domain R6-MWS): 5.31 log2 enrichment (interaction score); binding signal (PUM1 PUF domain R6-QRR): 6.35 log2 enrichment (interaction score); binding signal (PUM1 PUF domain R8-RYS): 4.4 log2 enrichment (interaction score); binding signal (PUM1 PUF domain R4-SRI): 3.08 log2 enrichment (interaction score)

**Q.** For “GGCUAGAACUAGUGGAUCCCCCGGCGCCCGGCGGCUCGAGCCCGGGUAAGUGUCAAUAGUCUGCAUGCCGCCGGGCGCCAUGCCUGCAGGUCGACUCUAGAAAACAUG”, which binding signal (PUM1 PUF domain R5-KGE) is on record?
**A.** Its binding signal is 5.15 log2 enrichment (interaction score).

**Q.** How did the binding signal (PUM1 PUF domain R3-RAF) turn out when “GGCUAGAACUAGUGGAUCCCCCGGCGCCCGGCGGCUCGAGCCCGGGUAAGUGUAAUUAGUCUGCAUGCCGCCGGGCGCCAUGCCUGCAGGUCGACUCUAGAAAACAUG” was run?
**A.** Its binding signal is 3.3 log2 enrichment (interaction score).

**Q.** What about the binding signal (PUM1 PUF domain R3-RSP) of the same sequence?
**A.** Its binding signal is 4.96 log2 enrichment (interaction score).
